A word on the inhibition: it is the change of the read-out against control, counted positive when it falls.

The whole screen tested about 100,000 compounds, of which about 440 (0.44%) were called active. Only a selection was taken, and actives are over-represented in it overall. Unmarked numbers belong to inactive results. No stated cut-off is given here; in the data, active means inhibition above about 21% (passing the limit was not always enough); inactive means the rest.

Chain of 1,4-dihydroxy-2-naphthoyl-CoA synthase (Mycobacterium tuberculosis (strain ATCC 25618 / H37Rv)) (P9WNP5 whole entry, looked up): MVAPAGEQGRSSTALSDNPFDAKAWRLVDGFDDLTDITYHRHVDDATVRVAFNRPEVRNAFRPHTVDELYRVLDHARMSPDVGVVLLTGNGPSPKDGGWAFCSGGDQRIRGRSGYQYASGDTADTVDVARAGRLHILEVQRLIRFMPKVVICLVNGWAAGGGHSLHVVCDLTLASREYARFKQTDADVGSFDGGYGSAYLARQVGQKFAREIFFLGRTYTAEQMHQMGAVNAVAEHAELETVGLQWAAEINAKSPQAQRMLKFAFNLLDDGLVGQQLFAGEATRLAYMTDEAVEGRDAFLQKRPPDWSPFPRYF

The test addresses 1,4-dihydroxy-2-naphthoyl-CoA synthase (Mycobacterium tuberculosis (strain ATCC 25618 / H37Rv)) (UniProt P9WNP5). Nature of the test: M. tuberculosis MenB inhibitors, primary screen, biochemical, absorbance (AID 540299). Conditions: MenB enzyme assay, absorbance read-out; hits give high values; concentration not given here.
Take `Cc1cccc(/N=c2\scc(-c3ccco3)n2-c2ccccc2)n1`: the inhibition was -26.2%.
As for `Cn1nnc(C(O)CNCc2ccc(F)cc2)n1` (stereo unspecified), the inhibition is 29.6% (active).
For the compound `CN(CC(=O)Nc1ccccc1SCC#N)Cc1ccc(-c2ccc(Br)cc2)o1`, the inhibition was 30.3% (active).
Turning to `C=CCSc1nnc(NC(=O)CSc2nc(C)cc(=O)[nH]2)s1`, the inhibition was -17%.
Consider `CC1CCNC(c2cccn2C)CC1` (stereo unspecified), for which the inhibition was -2.11%.
With `CN(C)c1ccc(/C=N/NC(=O)NC23CC4CC(CC(C4)C2)C3)cc1` the figure was -17%; with `O=C(Nc1ccccc1)c1ccco1`, -38.1%; with `O=C1CCC(=O)N1CNc1ccc(-c2ccccc2)cc1`, -8.33%.
On to `CCCC1(C(=O)OC)NC(c2ccco2)C2C(=O)N(C)C(=O)C21` (stereo unspecified), for which the inhibition is 29.6% (active).
On to `CCNC(=S)N1CCn2cccc2C1c1cccs1` (stereo unspecified), for which the inhibition was -29%.
Turning to `S=C(NC1CCCCC1)NN1CCOCC1`, the inhibition was -1.62%.
Turning to `CN1C(=O)CS/C1=C\C(=O)c1cccs1`, the inhibition was -16.1%.
With `C/[N+]([O-])=C\c1ccc(-c2ccccc2)cc1` the figure was -18.5%.
On to `CC(Sc1nnnn1C)C(=O)C12CC3CC(CC(C3)C1)C2` (stereo unspecified), for which the inhibition is -36%.
For `Cc1ccc2[nH]c(=O)c(C(c3nnnn3C3CCCC3)N(C)C3CCCCC3)cc2c1` (stereo unspecified), the inhibition is 3.2%.
As to `Fc1ccc(C=Nc2ccc3c(c2)OCO3)cc1`, the inhibition was 10.6%.
As for `CCOC(=O)c1[nH]cnc1C(=O)NC1CCCCC1`, the inhibition is -17.9%.
Take `CCCCC#Cc1cncc(C(=O)O)c1`: the inhibition was -22.8%.
For `O=C(Cn1cnc2ccccc2c1=O)NCCSCc1ccco1`, the inhibition was -21.3%.
With `O=C1NC(c2cccc(F)c2)=N/C1=C/c1cc2c(cc1Cl)OCO2` the figure was -89%; with `c1cc(-c2nn[nH]n2)ccc1CN1CCCCC1`, -0.56%; with `COc1ccc(S(N)(=O)=O)cc1C(=O)OC1CCCCC1=O` (stereo unspecified), -12.8%.
On to `COc1ccc(-c2noc(CNC3CCCCC3)n2)cc1`, for which the inhibition is -2.19%.
Regarding `COc1ccc(OCCNS(=O)(=O)Cc2ccccc2)cc1`, the inhibition was -18.2%.
As for `CCn1c(SCc2cc(=O)n3ccsc3n2)nnc1-c1cccs1`, the inhibition is 9.46%.
In the case of `COC(=O)c1ccccc1S(=O)(=O)N1CCC(C(=O)OCC(=O)Nc2ccccc2F)CC1`, the inhibition was -9.07%.
As for `CCOC(=O)c1c(NC(=O)c2cc(-n3cnnc3)ccc2Cl)sc2c1CCCC2`, the inhibition is -11.9%.
With `COc1cc(C(=O)N2CCC(n3nnc4cc(F)ccc43)CC2)cc(OC)c1OC` the figure was -27.8%; with `COc1ccc(OCCOc2cccc(N)c2)cc1`, -98.6%.
Take `CN(Cc1cccc(Cl)c1Cl)CC(O)COCc1ccccc1` (stereo unspecified): the inhibition is -5.12%.
As for `CC1(C)CC(=O)C2=C(C1)N=C1SCCC(=O)N1C2c1ccc(Br)cc1` (stereo unspecified), the inhibition was -1.14%.
For `O=C(O)CC(c1ccccc1)c1cc(Cl)ccc1O` (stereo unspecified), the inhibition was 2.19%.
Consider `N#Cc1cc(Cl)c2c(c1)OCCO2`, for which the inhibition is -39.8%.
Turning to `Cc1ccc(NC(=O)CN2CCc3ccccc32)cc1C`, the inhibition was -19.3%.
On to `CCCC(=O)N1CCN(c2ccc(NC(=O)c3ccco3)cc2Cl)CC1`, for which the inhibition was 36.3% (active).
On to `CC(C)c1ccc(-c2noc(C3CCCN(S(C)(=O)=O)C3)n2)cc1` (stereo unspecified), for which the inhibition was 29.2% (active).
For the compound `NCCN1C(=O)S/C(=C/c2cccs2)C1=O`, the inhibition was -14.2%.
For `CC(=O)N(Cc1cc2ccccc2[nH]c1=O)c1ccccc1`, the inhibition is -11.4%.
Turning to `Cn1c(=O)c(=O)n(C)c2cc(N3CCCCC3)c(NS(=O)(=O)c3ccc(Br)s3)cc21`, the inhibition is -15.3%.
Turning to `CN1C(=O)c2cccc(NC(=O)c3ccccc3)c2C1=O`, the inhibition is -46.4%.
With `CC1C(=O)N2CCCc3cc(S(=O)(=O)NCc4ccc(F)cc4)cc1c32` (stereo unspecified) the figure was -7.22%; with `Cc1ccc2c(c1)c1c3n2CCN(C2CCO2)C3CCC1` (stereo unspecified), -8.76%.
On to `CN(Cn1nc(Nc2ccccc2F)sc1=S)C1CCCCC1`, for which the inhibition was 4.42%.
On to `Cc1c(/C=C(\C#N)C(=O)Nc2nccs2)cc(C#N)n1C`, for which the inhibition was 0.38%.
For the compound `O=C(c1nc(-c2ccc(Cl)cc2)n2c1CCCCC2)N1CCCCCC1`, the inhibition is -18.8%.
On to `C/C(=C\C(=O)c1ccccc1)Nc1cccc(O)c1`, for which the inhibition is -47%.
As to `O=C(NCc1ccco1)OCC(F)(F)F`, the inhibition was 8.37%.
With `CN1C(C(=O)NC2CCCC2)=CC(c2cccs2)=NS1(=O)=O`, the inhibition is -18.8%.
Take `O=C(Cn1c(=O)oc2ccccc21)N(Cc1ccco1)CC1CCCO1` (stereo unspecified): the inhibition was 2.87%.
Turning to `CC(C)c1cc(C(=O)O)on1`, the inhibition is 31.1% (active).
With `O=S(=O)(c1cccs1)N(c1ccccc1)C(F)F`, the inhibition was 9.14%.
As to `CCC(/C=N/N1C(=O)c2ccccc2C1=O)CC`, the inhibition is 4.86%.
For the compound `COCCN=c1scc(-c2ccco2)n1/N=C/c1ccc(OC)cc1`, the inhibition is -60.5%.
For `CCc1ccc(N/N=C(\C#N)C(=O)N2CCN(C)CC2)cc1`, the inhibition was -139%.
As for `CC(=O)NC1C(Oc2ccccc2)OC(CO)C(O)C1O` (stereo unspecified), the inhibition was -6.61%.
For `OC(COc1ccc(Cl)cc1)C(O)C(O)c1cnn(-c2ccccc2)n1` (stereo unspecified), the inhibition is -25.4%.
Consider `Cc1cc(NC(=O)[C@H](C)NC(=O)c2ccco2)ccc1Br`, for which the inhibition was 0.245%.
Turning to `N#CCSc1ccccc1NC(=O)CN1CCc2sccc2C1c1cccs1` (stereo unspecified), the inhibition was -20.8%.
For `CCN(CC)CCn1c2ccccc2c2nc3cc(C(=O)O)ccc3nc21`, the inhibition is -8.07%.
Turning to `CCOC(CSc1nnc2c3ccccc3n(CC)c2n1)OCC`, the inhibition was -14%.
Take `CC1CCCC(NC(=O)COC(=O)c2cccc(S(=O)(=O)N(C)C)c2)C1C` (stereo unspecified): the inhibition is -17.8%.
On to `COc1ccc2c(CC(=O)OCC(=O)Nc3c(C)n(C)n(-c4ccccc4)c3=O)coc2c1`, for which the inhibition is -0.895%.
On to `Cc1cc(NC(=O)COC(=O)C2CSC3(C)CCC(=O)N23)no1` (stereo unspecified), for which the inhibition was -17%.
Regarding `C1CCC(NC2CCCC2)C1`, the inhibition was -21.1%.
On to `O=C1Nc2ccccc2S/C1=C\C(=O)N1CCc2ccccc2C1`, for which the inhibition was -6.55%.
With `Cc1cc(C(=O)N2CCCC2)on1`, the inhibition is -1.16%.
Consider `COc1ccc(CNCC(O)c2nnn(C)n2)cc1OC` (stereo unspecified), for which the inhibition was -32.7%.
In the case of `COc1ccccc1COCC(O)CN1CCC(=O)CC1` (stereo unspecified), the inhibition is -22.7%.
On to `COc1ccc(-c2noc(CC(=O)N(C(C)C)C3CCCCC3)n2)cc1`, for which the inhibition was -38.9%.
With `O=C(O)C1CCCN(C(=O)c2cnn(-c3ccccc3)c2-n2cccc2)C1` (stereo unspecified) the figure was 1.1%; with `Cc1cccc(C(=O)Nc2ccc(NC(=O)c3ccco3)cc2)c1`, -25.7%; with `CC1CCCCN1C(=O)c1ccc2ccccc2n1` (stereo unspecified), -16.5%.
As for `O=C(COC(=O)c1ccc(S(=O)(=O)N2CCOCC2)cc1)Nc1ncc(Cl)cc1Cl`, the inhibition was 3.48%.
With `CC(C)[C@H](NC(N)=O)C(=O)Nc1ccc(Cl)c(Cl)c1` the figure was -13.2%; with `COc1cccc2c1C(=O)C1C(O)=C3C(=C(O)C1C2=O)C[C@@](O)(C(=O)CO)C[C@@H]3OC1CC(N)C(O)C(C)O1` (stereo partly specified), 4.12%; with `CN1CCN(n2c(-c3ccc(Cl)cc3)csc2=Nc2ccccc2)CC1`, -4.88%.
For `Fc1ccc(CNCc2ccccn2)cc1`, the inhibition was -6.84%.
With `CCCC(=O)N1CCN(c2ccc(NC(=O)c3cccc(C)c3OC)cc2Cl)CC1` the figure was -14.8%; with `CC(C)(C)c1oc2cc(Br)c(O)cc2c1C(=O)O`, -32.6%.
For the compound `Oc1ccc(SSc2ccc(O)cc2)cc1`, the inhibition was 40.7% (active).
With `Cc1cccc(COC(=O)Nc2ccc(N3CCCCC3)cc2)c1`, the inhibition was -13.2%.
For the compound `COc1ccccc1CNCCN1CCOCC1`, the inhibition was 38.3% (active).
Regarding `CCCCn1c(N)c(N2CCOCC2)c(=O)n(CC(=O)NCCc2ccccc2)c1=O`, the inhibition was 2.85%.
With `O=C(Nc1ccccc1C(=O)N1CCCC1)Oc1ccccc1`, the inhibition was 3.13%.
Turning to `COc1ccc(N2CCN(C(=S)C3CCCCC3)CC2)cc1`, the inhibition is 1.7%.
For `COC(=O)c1ccccc1NC(=O)C1CCN(S(=O)(=O)c2ccc(OC)c(OC)c2)CC1`, the inhibition was -4.4%.
In the case of `O=C(O)CSc1nnc(COc2ccc(Cl)cc2)n1-c1ccc(Br)cc1`, the inhibition was -31.3%.
`CCn1nnnc1SCC(=O)c1ccc(C)cc1C`: the inhibition is 33.1% (active).
`CC(C)(C)CNC(=S)NN`: the inhibition is -27.8%.
With `CCOC(=O)c1cnc2cc(C(F)(F)F)ccc2c1N1CCCCCC1`, the inhibition is -32.7%.
Consider `Cc1noc2nc(C(F)(F)F)cc(C(F)(F)F)c12`, for which the inhibition is -1.29%.
On to `COc1ccc(S(=O)(=O)N(C)C)cc1`, for which the inhibition was -20.5%.
In the case of `CC(Oc1ccccc1)c1nn2c(-c3cccnc3)nnc2s1` (stereo unspecified), the inhibition was -64.7%.
Regarding `COc1ccc(Cc2nnc3n2N=C(N)CS3)cc1`, the inhibition is 8.07%.
Consider `O=C(CCn1c(=O)c2cccn2c2ccc(F)cc21)NC1CCCCC1`, for which the inhibition is -14.7%.
As to `CCOC(=O)c1ccc2c(c1)[nH]c(=O)c(=O)n2CC`, the inhibition was 5.07%.
For `Cc1ccccc1Cn1nnc(-c2ccncc2)n1`, the inhibition is -48.5%.
As for `O=C(O)/C(=C/C(=O)c1ccc(F)cc1)Nc1ccc2[nH]c(=O)[nH]c2c1`, the inhibition was -9.19%.
In the case of `COc1cccc2c(C)nc(NC3=NCN(CC4CCCO4)CN3)nc12` (stereo unspecified), the inhibition is -8.02%.
Regarding `Cc1cc(C)n(CC(O)CNCc2ccco2)n1` (stereo unspecified), the inhibition was -21.2%.
Turning to `C=COc1ccc(N)cc1`, the inhibition was -24.2%.
For `CS(=O)(=O)Cc1ccccc1`, the inhibition was 28.2% (active).
On to `O=C(O)c1ccc(NC(=O)C2CC2)cc1`, for which the inhibition is 0%.
In the case of `COc1cccc(-n2c(=S)sc3c(=O)n4[nH]c(=O)c5ccccc5c4nc32)c1`, the inhibition was -24.4%.
As for `Cc1oc(-c2ccc(Cl)cc2)nc1CSCC(=O)N1CCc2ccccc21`, the inhibition was 8.32%.
For `CCN(c1ccccc1)S(=O)(=O)c1cccc(C(=O)O)c1`, the inhibition was -9.9%.

Source of the values: PubChem BioAssay AID540299 (ICCB-Longwood Screening Facility, Harvard Medical School, 2011).
